Test results from ChEMBL document CHEMBL1961873, “Compounds: GSK PKIS; Assays: Nanosyn kinase panel” (2012).
“And” between values parts separate entries of the source, which are not always exact repeats. Equal entries are not always repeated.

biological target: Tyrosine-protein kinase Lyn (Homo sapiens) (UniProt P07948); details: at 1 µM
Sequence (P07948 2-512 limits assumed): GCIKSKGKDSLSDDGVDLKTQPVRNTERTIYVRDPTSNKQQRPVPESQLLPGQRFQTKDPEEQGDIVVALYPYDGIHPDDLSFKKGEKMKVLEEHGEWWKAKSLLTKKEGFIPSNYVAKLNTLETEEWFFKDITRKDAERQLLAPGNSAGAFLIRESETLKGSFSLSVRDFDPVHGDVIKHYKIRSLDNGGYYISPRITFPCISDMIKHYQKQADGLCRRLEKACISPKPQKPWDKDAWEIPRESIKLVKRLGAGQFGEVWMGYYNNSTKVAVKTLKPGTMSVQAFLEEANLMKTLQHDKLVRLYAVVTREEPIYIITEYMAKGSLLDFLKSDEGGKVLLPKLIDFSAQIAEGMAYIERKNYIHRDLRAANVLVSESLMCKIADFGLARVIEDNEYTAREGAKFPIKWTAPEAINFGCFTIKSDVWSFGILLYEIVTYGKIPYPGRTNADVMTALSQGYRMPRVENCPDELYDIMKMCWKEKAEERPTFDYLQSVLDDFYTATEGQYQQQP

Row | Compound | inhibition
1 | CCS(=O)(=O)c1ccc(OC)c(Nc2ncc(-c3cccc(F)c3)o2)c1 | 78.7%
2 | CC1(C)CC(n2cnc(-c3ccc(F)cc3)c2-c2ccnc(N)n2)CC(C)(C)N1 | 2.44%
3 | Fc1ccc(Nc2nccc(-c3c(-c4ccc(C(F)(F)F)cc4)nn4ncccc34)n2)cc1F | 2.13%
4 | CCOc1ccc2c(-c3ccnc(Nc4cc(OC)cc(C(F)(F)F)c4)n3)cnn2n1 | 5.91%
5 | CS(=O)(=O)CCNCc1ccoc1-c1ccc2ncnc(Nc3ccc(OCc4ccccc4)cc3)c2c1 | 4.27%
6 | Cc1ccc(-c2cc3c(NC(=O)C4CC4)ncnc3o2)cc1 | 6.63%
7 | O=C(O[C@H]1CN[C@H](C#Cc2cc3ncnc(Nc4ccc(OCc5cccc(F)c5)c(Cl)c4)c3s2)C1)N1CCOCC1 | 6.48%
8 | COc1ccc(Nc2ncc(-c3ccccc3)o2)cc1OC | 37.3%
9 | O=C(O[C@H]1CN[C@H](C#Cc2cc3ncnc(Nc4ccc5c(ccn5Cc5cc(F)ccc5F)c4)c3s2)C1)N1CCOCC1 | 6.23%
10 | Cc1c2ccc(N(C)c3ccnc(Nc4cccc(S(N)(=O)=O)c4)n3)cc2nn1C | 83.6%
11 | OCCCNc1nccc(-c2c(-c3ccc(F)cc3)nn3cc(C(F)(F)F)ccc23)n1 | 7.02%
12 | O=C(O[C@H]1CN[C@H](C#Cc2cc3ncnc(Nc4ccc5c(cnn5Cc5ccccc5)c4)c3s2)C1)N1CCOCC1 | 1.11%
13 | CCS(=O)(=O)c1ccc(OC)c(Nc2ncc(-c3cccc(C(C)=O)c3)o2)c1 | 45.5%
14 | CS(=O)(=O)CCNCc1ccc(-c2ccc3ncnc(Nc4ccc(OCc5ccccc5)cc4)c3c2)o1 | 9.83%
15 | Cn1c(-c2nonc2N)nc2cnccc21 | 2.29%
16 | COc1cc2c(cc1Nc1nc(Nc3cccc(F)c3C(N)=O)c3cc[nH]c3n1)N(C(=O)CN1CCN(C(C)C)CC1)CC2 | -0.57%

Row | Compound | inhibition
17 | Fc1cccc(COc2ccc(Nc3ncncc3C#Cc3ccccc3)cc2Cl)c1 | 7.71%
18 | CS(=O)(=O)Nc1ccc(-c2ccc3c(NC(=O)C4CC4)n[nH]c3c2)cc1 | 4.62%
19 | CCCNc1cccc(-n2ncc3c(N/N=C/c4ccncc4)ncnc32)c1 | 69.6%
20 | Nc1ncnc2occ(-c3ccc(NC(=O)Nc4cc(C(F)(F)F)ccc4F)cc3)c12 | 73.7% and 57.2%
21 | NS(=O)(=O)c1cccc(N/C=C2\C(=O)Nc3ccccc32)c1 | 11.6%
22 | COc1cc(N2CCN(C(C)C)CC2)ccc1Nc1nc(Nc2cccc3ncccc23)c2cc[nH]c2n1 | 2.82%
23 | CN1CCC(C(=O)Nc2n[nH]c3nc(-c4ccc(O)cc4)c(Br)cc23)CC1 | 8.89% and 2.99%
24 | CCn1c(-c2nonc2N)nc2cncc(C(=O)NCCNC)c21 | 6.4%
25 | CCN1CCC(C(=O)Nc2n[nH]c3nnc(-c4cccc(F)c4F)cc23)CC1 | -1.05%
26 | CNC(=O)c1sc(-n2cnc3cc(OC)c(OC)cc32)cc1OCc1ccccc1C(F)(F)F | 8.91%
27 | N#Cc1ccc2c(-c3ccnc(NC4CC4)n3)c(-c3ccc(F)cc3)nn2c1 | 1.87%
28 | COc1ccc2ncn(-c3cc(O[C@H](C)c4ccccc4C(F)(F)F)c(C(N)=O)s3)c2c1 | 1.75%
29 | c1cnn2ncc(-c3ccnc(NCCCN4CCOCC4)n3)c2c1 | 3.64%
30 | O=C(Nc1n[nH]c2nnc(-c3cccnc3)cc12)C1CC1 | 1.49%
31 | CS(=O)(=O)CCNCc1ccc(-c2ccc3ncnc(Nc4ccc(OCc5cccc(C(F)(F)F)c5)cc4)c3c2)o1 | 5.36%

biological target: Tyrosine-protein kinase Lyn (Homo sapiens) (UniProt P07948); details: at 0.1 µM

Row | Compound | inhibition
32 | CCS(=O)(=O)c1ccc(OC)c(Nc2ncc(-c3cccc(F)c3)o2)c1 | 26.3%
33 | CC1(C)CC(n2cnc(-c3ccc(F)cc3)c2-c2ccnc(N)n2)CC(C)(C)N1 | -0.62%
34 | Fc1ccc(Nc2nccc(-c3c(-c4ccc(C(F)(F)F)cc4)nn4ncccc34)n2)cc1F | 1.22%
35 | CCOc1ccc2c(-c3ccnc(Nc4cc(OC)cc(C(F)(F)F)c4)n3)cnn2n1 | 0.62%
36 | CS(=O)(=O)CCNCc1ccoc1-c1ccc2ncnc(Nc3ccc(OCc4ccccc4)cc3)c2c1 | 1.69%
37 | Cc1ccc(-c2cc3c(NC(=O)C4CC4)ncnc3o2)cc1 | 2.61%
38 | O=C(O[C@H]1CN[C@H](C#Cc2cc3ncnc(Nc4ccc(OCc5cccc(F)c5)c(Cl)c4)c3s2)C1)N1CCOCC1 | 2.24%
39 | COc1ccc(Nc2ncc(-c3ccccc3)o2)cc1OC | 5.1%
40 | O=C(O[C@H]1CN[C@H](C#Cc2cc3ncnc(Nc4ccc5c(ccn5Cc5cc(F)ccc5F)c4)c3s2)C1)N1CCOCC1 | 2.03%
41 | Cc1c2ccc(N(C)c3ccnc(Nc4cccc(S(N)(=O)=O)c4)n3)cc2nn1C | 36.3%
42 | OCCCNc1nccc(-c2c(-c3ccc(F)cc3)nn3cc(C(F)(F)F)ccc23)n1 | 3%
43 | O=C(O[C@H]1CN[C@H](C#Cc2cc3ncnc(Nc4ccc5c(cnn5Cc5ccccc5)c4)c3s2)C1)N1CCOCC1 | 1.54%
44 | CCS(=O)(=O)c1ccc(OC)c(Nc2ncc(-c3cccc(C(C)=O)c3)o2)c1 | 7.74%
45 | CS(=O)(=O)CCNCc1ccc(-c2ccc3ncnc(Nc4ccc(OCc5ccccc5)cc4)c3c2)o1 | 4.55%
46 | Cn1c(-c2nonc2N)nc2cnccc21 | 2.97%
47 | COc1cc2c(cc1Nc1nc(Nc3cccc(F)c3C(N)=O)c3cc[nH]c3n1)N(C(=O)CN1CCN(C(C)C)CC1)CC2 | -1.56%

Row | Compound | inhibition
48 | Fc1cccc(COc2ccc(Nc3ncncc3C#Cc3ccccc3)cc2Cl)c1 | 2.8%
49 | CS(=O)(=O)Nc1ccc(-c2ccc3c(NC(=O)C4CC4)n[nH]c3c2)cc1 | 2.46%
50 | CCCNc1cccc(-n2ncc3c(N/N=C/c4ccncc4)ncnc32)c1 | 15.4%
51 | Nc1ncnc2occ(-c3ccc(NC(=O)Nc4cc(C(F)(F)F)ccc4F)cc3)c12 | 17.2% and 6.3%
52 | NS(=O)(=O)c1cccc(N/C=C2\C(=O)Nc3ccccc32)c1 | 3.69%
53 | COc1cc(N2CCN(C(C)C)CC2)ccc1Nc1nc(Nc2cccc3ncccc23)c2cc[nH]c2n1 | 0.31%
54 | CN1CCC(C(=O)Nc2n[nH]c3nc(-c4ccc(O)cc4)c(Br)cc23)CC1 | 2.55% and 3.95%
55 | CCn1c(-c2nonc2N)nc2cncc(C(=O)NCCNC)c21 | 3.01%
56 | CCN1CCC(C(=O)Nc2n[nH]c3nnc(-c4cccc(F)c4F)cc23)CC1 | 1.1%
57 | CNC(=O)c1sc(-n2cnc3cc(OC)c(OC)cc32)cc1OCc1ccccc1C(F)(F)F | 4.12%
58 | N#Cc1ccc2c(-c3ccnc(NC4CC4)n3)c(-c3ccc(F)cc3)nn2c1 | -0.74%
59 | COc1ccc2ncn(-c3cc(O[C@H](C)c4ccccc4C(F)(F)F)c(C(N)=O)s3)c2c1 | -0.04%
60 | c1cnn2ncc(-c3ccnc(NCCCN4CCOCC4)n3)c2c1 | 2.77%
61 | O=C(Nc1n[nH]c2nnc(-c3cccnc3)cc12)C1CC1 | 1.05%
62 | CS(=O)(=O)CCNCc1ccc(-c2ccc3ncnc(Nc4ccc(OCc5cccc(C(F)(F)F)c5)cc4)c3c2)o1 | -0.37%
